Compound activity: PubChem BioAssay, National Center for Advancing Translational Sciences (NCATS)
TDP1 cell noCPT = qHTS for Inhibitors of human tyrosyl-DNA phosphodiesterase 1 (TDP1): qHTS in cells in absence of CPT. actives 15% (n = 420,000). DT40 Tdp1-/- hTDP1 cells, no CPT, ATP luminescence, 48 h. AID 686978, 2013. Potency, µM (top dose mostly 46.2 µM), for the others: at the top dose activity change, negative = growth inhibition, most hits filed as inhibitors; note: % is set by controls: 0 for no effect and ±100 for the full control effect; nearly all actives have a fitted effect of over 55% in size
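Chicken DT40 Tdp1-/- cells complemented with human TDP1, screened without camptothecin (DMSO vehicle only), 400 cells/well. Compounds pin-transferred, cells incubated at 37 °C for at least 48 hr. Growth read as ATP-dependent luminescence (CellTiter-Glo, 30 min at RT).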
TGFb SMAD3 inh = inhibitors of TGF-b signaling | HepG2 CAGA-GFP TGF-b/SMAD3 reporter, GFP fluorescence, 18 h; TGF-beta stimulated, 500 pg/mL final | Potency, µM (doses to about 46.1 µM), for the others: at the highest dose activity, negative = inhibition, usual class: inhibitors | actives 1.2% (n = 410,000); note: % is set by controls: 0 for no effect and ±100 for the full control effect; nearly all actives have a fitted effect of over 65% in size
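Cell-based qHTS in HEPG2 carrying a CAGA-GFP Smad reporter; compounds added before 500 pg/mL final TGF-beta, 18 h incubation at 37 degrees C, GFP fluorescence quantified per cell by imaging cytometry.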
HepG2 viability = kills HepG2 cells in TGF-b inhibitor counter-screen; HepG2 CAGA-GFP viability, ATP luminescence, 18 h; Potency, µM (series often up to 46.1 µM), without a hit: top-dose activity change, negative = cytotoxicity, usual class: cytotoxic; actives 0.76% (n = 410,000)
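CellTiter-Glo luminescence gave cytotoxicity after 18 hours at 37 degrees C. The cells were HepG2 CAGA-GFP in 1% FBS DMEM, stimulated with 500 pg/mL TGF-beta after compound addition. %Activity was normalised to no-cell wells (complete cell-killing) and DMSO (no toxicity), and curves were fitted and classified.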
HT1080NT lethal = kills 2HG-producing HT-1080-NT fibrosarcoma cells; actives 1.6% (n = 360,000); AID 686970; Potency, µM (series often up to 46.1 µM), for inactives: top-dose activity, negative = less viability, hits mostly cytotoxic; HT-1080-NT fibrosarcoma viability, CellTiter-Glo ATP luminescence, 48 h;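 note: NT is the 2HG producing partner of a matched IDH1 knockdown line; 0% = DMSO-treated cells and -100% = media-only wells without cells; nearly all actives have a fitted effect of over 55% in size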
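Fibrosarcoma NT cells, 750 per well in 5% FBS RPMI, were exposed to compound for 48 hours. Viability: CellTiter-Glo luminescence.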
HT1080 IDH1KD tx = kills HT-1080 cells with IDH1 knockdown. HT-1080 IDH1 knockdown viability, ATP luminescence, 48 h. Potency, µM (top dose mostly 46.1 µM), for the others: at the highest dose activity, negative = toxicity, usual class: cytotoxic. actives 2% (n = 360,000);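 note: 0% = DMSO wells and -100% = cell-free medium wells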
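% activity derives from luminescence (CellTiter-Glo), normalised to DMSO and no-cell wells. HT-1080-IDH1KD cells, 750/well, had 48 h compound exposure at 37 °C.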
DT40 TDP1 CPT = DT40-hTDP1 cell growth loss with CPT; actives 12% (n = 420,000); Potency, µM (top dose mostly 46.2 µM), inactives show at the highest dose activity change, negative = growth inhibition, hits mostly inhibitors; chicken DT40 Tdp1-/-;hTDP1 cells + 20 nM CPT, ATP luminescence, 48 h; AID 686979; note: % is set by controls: 0 for no effect and ±100 for the full control effect; nearly all actives have a fitted effect of over 55% in size
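Chicken DT40 Tdp1-/- cells complemented with human TDP1, 400 cells/well, exposed to compounds plus 20 nM camptothecin for at least 48 h at 37 C; viability read as ATP content by CellTiter-Glo luminescence.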
An asterisk follows results filed as active; ? = inconclusive; / = not tested or not shown; [ ] = dose if it differs, or a comment. Shown are actives, neighbours in structure and some others; about 17% of the full set was active somewhere. Calls come from the whole dose curve; as a rule, active = well fitted curve in the direction sought with a large enough effect; inconclusive = small, poorly fitted or top-dose-only effect, or another doubt; inactive = no such curve, though single readings can be large; an effect the other way counts as inactive or inconclusive. Potency is the fitted concentration of half-maximal effect.

SMILES | TDP1 cell noCPT | TGFb SMAD3 inh | HepG2 viability | HT1080NT lethal | HT1080 IDH1KD tx | DT40 TDP1 CPT
Cc1occc1C(=O)NCCCc1ccccc1 | -8% | -14% | 4% | -8% | -6% | ?
COc1ccc(OC)c(NC(=O)N2CCC3(CC2)Oc2ccccc2C(=O)N3Cc2ccccc2F)c1 | 15µM* | / | -23% | / | / | ?
COC(=O)c1ccccc1NC(=O)c1cc(C)nc2c1c(C)nn2-c1ccc(C)cc1 | -5% | -1% | 14% | / | / | 0%
COc1ccc2c(CC(=O)OCC(=O)N3CCc4ccccc43)coc2c1 | 18µM* | -5% | 3% | 1% | 0% | ?
CCC(C)(C)n1nnnc1C(c1ccc(O)c(OC)c1)N1CCN(c2nc3ccccc3s2)CC1 (stereo unspecified) | 16µM* | -4% | -10% | 6% | 2% | ?
CC(C(=O)c1ccc(-c2ccccc2)cc1)[n+]1cccc(C(N)=O)c1 (stereo unspecified) | -10% | 20% | -1% | -10% | -14% | 11%
CCc1ccccc1NC(=O)c1nnn(-c2ccc(F)cc2)c1C | ? | 1% | -58% | / | / | -17%
CCN(CC)S(=O)(=O)c1cc(C(=O)Oc2cccc(-c3cnc4ccccc4n3)c2)ccc1OC | 21µM* | -5% | 1% | 0% | -15% | ?
COc1ccc2[nH]cc(CCNC(=O)C3CCCO3)c2c1 (stereo unspecified) | 14% | -7% | -16% | 1% | 2% | ?
CN(Cc1ccco1)c1cc(-c2cccc(C#N)c2)ncn1 | -16% | / | / | / | / | -2%
O=C1N(c2ccccc2C(F)(F)F)O[C@@]1(c1ccccc1)C1CCCCC1 | ? | 3% | 12% | ? | ? | 13µM*
O=[N+]([O-])c1cc2c(cc1Br)-c1ccccc1C2 | 26µM* | ? | -97% | -1% | -14% | -9%
COc1cc(/C=C/C(=O)OC(C)C(=O)NC2CCCCC2C)cc(Cl)c1OC (stereo unspecified) | ? | ? | -13% | 0% | 2% | ?
COCc1cc(NCc2ccc(Cl)cc2)nc(C)n1 | -3% | 6% | -7% | -4% | -7% | -6%
c1ccc(CCCCN2CCN=C2Nc2ccccc2)cc1 | 16µM* | 12% | -6% | -5% | -10% | ?
CCOc1cc(NC(=S)NCC2CCCO2)c(OCC)cc1NC(=O)c1ccccc1C (stereo unspecified) | ? | -7% | -3% | 2% | 8% | 29µM*
N/N=C(/Cc1nc2ccccc2[nH]1)c1ccc([N+](=O)[O-])cc1 | ? | -20% | -1% | -6% | -29% | 26µM*
COc1ccccc1Nc1c2ccccc2nc2ccccc12 | 16µM* | ? | -28% | 16µM* | ? | 16µM*
O=C(Nc1ccc(OCc2ccccc2)cc1)c1cccs1 | ? | 2% | -8% | -27% | -21% | ?
O=C(N/N=C1\SCC(=O)N1CCc1ccccc1)c1cccs1 | 1% | -8% | -17% | 4% | 9% | 2%
COc1ccc(C(=O)NC(C)CCc2ccccc2)cc1[N+](=O)[O-] (stereo unspecified) | ? | 3% | 4% | -6% | -7% | 5%
CCCCOc1ccc(C2=NC(c3ccccc3)=Nc3ccc(OC)cc3N2)cc1 | 23µM* | 8% | -4% | / | / | 16µM*
O=C(c1cnn(-c2ccc(F)cc2)c1-n1cccc1)N1CCN(c2cccc(Cl)c2)CC1 | / | 6% | -4% | / | / | /
Fc1ccc(-n2cc(-c3ccccc3)c3c(N4CCOCC4)ncnc32)cc1 | 21µM* | 8% | 11% | -6% | 8% | 21µM*
COc1ccc(C(=O)NCc2ccc3c(c2)CCN3C(=O)c2ccc(C)cc2)cc1 | ? | -19% | -14% | / | / | ?
SMILES | TDP1 cell noCPT | TGFb SMAD3 inh | HepG2 viability | HT1080NT lethal | HT1080 IDH1KD tx | DT40 TDP1 CPT
O=C(NNc1nc(-c2ccc(Cl)cc2)cs1)c1ccco1 | 10µM* | ? | -13% | -16% | ? | 18µM*
c1cc(SC2CCCCC2)cc(-c2nc3cnccn3c2NC2CCCCC2)c1 | ? | -17% | 16µM* | ? | ? | ?
O=C(Nc1ccc(S(=O)(=O)N2CCCCC2)cc1)c1ccc(CN2CCOCC2)cc1 | 23µM* | ? | -31% | / | / | 18µM*
Cc1ccc(S(=O)(=O)N2CCN(C(=O)C(C)Cn3cncn3)CC2)cc1 (stereo unspecified) | 1% | -7% | -17% | -7% | -1% | 8%
O=C(CSc1ccc2c(c1)OCCO2)Nc1ccc2c(c1)OCO2 | ? | -20% | 12% | 1% | 0% | ?
Cc1oc2ncn(C)c(=O)c2c1C(=O)NCc1ccccc1 | -23% | 1% | -25% | / | / | 0%
O=C(NCc1ccccc1)c1cc(C2COCCN2S(=O)(=O)c2ccccc2)on1 (stereo unspecified) | -22% | 39% | 2% | ? | 11% | 4%
OCCCc1ccccc1 | -4% | / | / | / | / | 2%
COc1cc(=O)n2c(c1C(=O)N(C)Cc1cscn1)CCN(Cc1ccc3c(c1)OCCO3)CC2 | 9% | / | / | / | / | 20%
Oc1ccc(-c2cnc3c(Nc4cccc(OC(F)(F)C(F)F)c4)nccn23)cc1 | ? | -18% | -15% | ? | ? | ?
CC(=O)Nc1nc2nc(-c3ccccc3)cc(-c3ccccc3)n2n1 | ? | -8% | -9% | 2% | 0% | ?
O=C(CSc1nc(=O)n2ccccc2n1)N1CCN(c2ccccc2)CC1 | ? | 2% | -11% | 2% | 2% | 5%
